Test results taken from publication PMC4336329 (PLoS ONE, 2015).
Hit rate of the full screen: of about 310,000 compounds, about 14,000 (4.5%) showed an effect of 50% or more. Effects have a minus sign here. What follows is part of a selection rich in strong results, with near analogues and random picks from the rest.

Target: human ether-à-go-go-related gene (hERG) potassium channel (human, UniProt Q12809)
Assay: primary screen, population patch clamp on CHO cells stably expressing hERG; higher = less effect of the substance
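Also: peak tail current of the secondary pulse compared with the same well before compound.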

human ether-à-go-go-related gene (hERG) potassium channel, sequence (Q12809 whole entry, looked up): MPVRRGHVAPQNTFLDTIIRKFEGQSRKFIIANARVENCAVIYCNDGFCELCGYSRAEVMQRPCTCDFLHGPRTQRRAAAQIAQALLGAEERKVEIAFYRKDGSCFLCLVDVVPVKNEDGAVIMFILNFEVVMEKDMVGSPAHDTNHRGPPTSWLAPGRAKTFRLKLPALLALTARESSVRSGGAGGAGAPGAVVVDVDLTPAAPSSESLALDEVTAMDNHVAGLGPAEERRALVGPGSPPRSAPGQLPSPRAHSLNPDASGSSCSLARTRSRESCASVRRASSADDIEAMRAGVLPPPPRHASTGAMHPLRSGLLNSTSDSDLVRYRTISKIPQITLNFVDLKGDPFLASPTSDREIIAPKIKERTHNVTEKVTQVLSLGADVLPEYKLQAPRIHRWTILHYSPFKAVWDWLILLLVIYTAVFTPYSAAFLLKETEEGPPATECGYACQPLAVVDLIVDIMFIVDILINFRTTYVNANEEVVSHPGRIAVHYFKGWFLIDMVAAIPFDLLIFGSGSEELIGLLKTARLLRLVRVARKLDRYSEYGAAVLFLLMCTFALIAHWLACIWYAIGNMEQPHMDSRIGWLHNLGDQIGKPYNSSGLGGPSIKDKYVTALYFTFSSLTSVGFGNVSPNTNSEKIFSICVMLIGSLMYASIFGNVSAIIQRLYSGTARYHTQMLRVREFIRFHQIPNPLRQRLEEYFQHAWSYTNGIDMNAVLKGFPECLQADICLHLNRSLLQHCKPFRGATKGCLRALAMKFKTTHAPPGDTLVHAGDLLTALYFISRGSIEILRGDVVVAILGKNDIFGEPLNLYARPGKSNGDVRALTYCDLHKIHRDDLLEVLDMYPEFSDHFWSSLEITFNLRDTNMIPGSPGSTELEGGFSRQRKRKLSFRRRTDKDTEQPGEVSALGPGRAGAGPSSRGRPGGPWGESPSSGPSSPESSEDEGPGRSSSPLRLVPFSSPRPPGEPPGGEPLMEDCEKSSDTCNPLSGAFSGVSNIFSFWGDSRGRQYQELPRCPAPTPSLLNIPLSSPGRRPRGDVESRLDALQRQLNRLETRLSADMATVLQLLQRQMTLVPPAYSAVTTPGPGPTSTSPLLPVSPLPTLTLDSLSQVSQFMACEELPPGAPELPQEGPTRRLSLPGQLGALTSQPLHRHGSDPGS

Structure (SMILES) | hERG current change (%, negative = inhibition) at 10uM [%]
OCCC1CN(C/C(Cl)=C/c2ccccc2)CCN1C1CCCC1 (stereo not drawn) | -77.4
Cc1cccc(-n2c(C)cc(C)c(C#N)c2=O)c1 | 7.18
CCn1c(SCC(=O)Nc2cc(C)c(Cl)cc2OC)nnc1-c1ccco1 | -4.93
CC(=O)Oc1ccccc1N(C(C)=O)S(=O)(=O)c1ccc2ccccc2c1 | 7.06
O=C(CSc1cccc[n+]1[O-])Nc1cc(S(=O)(=O)N2CCOCC2)ccc1N1CCOCC1 | 16
O=c1oc2ccccc2c(O)c1CN1CCCCC1 | 13.9
CCCOc1ccc(C2/C(=C(/O)c3ccccc3)C(=O)C(=O)N2CCCN(C)C)cc1OC (stereo not drawn) | 5.35
CN(C(=O)c1ccc(Cl)c([N+](=O)[O-])c1)C1(C)CCS(=O)(=O)C1 (stereo not drawn) | -10.9
O=C(COc1ccc(Cl)cc1)N1CCN(c2ccc([N+](=O)[O-])c(N3CCCCC3)c2)CC1 | 2.92
CC(C)N1CCN(Cc2cccc(-n3cccn3)c2)CC1CCO (stereo not drawn) | -12.3
COc1ccc(NC(=O)CSc2nnc(C3CC3)n2C)cc1S(=O)(=O)N1CCOCC1 | -0.595
COc1ccc(OCC(=O)Nc2ccc3c(c2)nc(CN2CCCC2)n3C)cc1 | -26.9
COc1cc(CN2CCN(C(=O)CC(C)C)CC2)cc(OC)c1O.O=C(O)C(=O)O | -0.00662
CCn1cc(C(=O)OCC(=O)OC2CC(C)CCC2C(C)C)c(=O)c2ccc(C)nc21 (stereo not drawn) | -51.8
COc1cccc(N2C(=O)C3C(C2=O)C3(c2ccccc2)c2ccccc2)c1 (stereo not drawn) | -3.19
O=C(c1ccc2c(Cl)c3c(nc2c1)CCCC3)N1CCC(N2CCCCC2)CC1 | -46
Cc1nonc1C1CCCN1Cc1cn[nH]c1-c1ccc(-c2ccccc2)cc1 (stereo not drawn) | -24.6
c1ccc(COc2ccccc2CNc2nn[nH]n2)cc1 | 13.1
Nc1nc2n(n1)C(c1c(F)cccc1Cl)CC(c1ccc(F)cc1)N2 (stereo not drawn) | -62.4

Structure (SMILES) | hERG current change (%, negative = inhibition) at 10uM [%]
CC(C)(C)NC(=O)c1ccc2c3c(cccc13)CC2 | -51.4
CC(=O)N1CSCC1C(=O)NNS(=O)(=O)c1cccc(C(F)(F)F)c1 (stereo not drawn) | 8.58
CC(C)CNC(=O)COc1ncnc2sccc12 | -37.4
C=CCn1c(SCC(=O)Nc2ccc3c(c2)OCCO3)nnc1-c1ccco1 | -63.3
CCOC(=O)c1c(NC(=O)CSc2nnc(-c3ccncc3)n2Cc2ccco2)sc(C)c1C | -19.3
CC(=O)Nc1cccc(NC(=O)C(F)(F)F)c1 | 21.2
CCc1ccccc1Nc1nc(N)nc(COC(=O)CCNS(=O)(=O)c2ccccc2)n1 | -62.7
CC(=O)Cn1ncc(N2CCCCC2)c(Cl)c1=O | 17.8
CCOC(=O)N1CCC(NS(=O)(=O)c2ccc3c(c2)oc(=O)n3C)CC1 | 1.74
COc1ccc(C(=O)N/C(=C\c2ccc3c(c2)OCO3)C(=O)Nc2ccc(C(=O)O)cc2)cc1 | 17.8
Cc1ccc(C(=O)NCCC(=O)Nc2ccccc2C)cc1 | 19.5
Cc1cc(=O)[nH]c(SCc2cccc3cccnc23)n1 | 13.3
COc1ccccc1CCNC(=O)c1ccc2nc[nH]c2c1 | 3.97
O=C(CCCN1C(=O)/C(=C/c2ccccc2Cl)SC1=S)NNC(=O)c1ccccc1Cl | 29.8
Cc1ccc(S(=O)(=O)N2CCN(CC(=O)N/N=C/c3ccccc3OCC(=O)O)CC2)cc1 | 10.5
CC(OC(=O)CCCC(=O)Nc1ccc(F)cc1)C(=O)c1ccccc1 (stereo not drawn) | -5.79
CCOC(=O)CNC(=S)N(CCCN1CCCC1)Cc1cccs1 | -53.6
N/C(=N\OC(=O)c1cccc(Br)c1)c1ccc([N+](=O)[O-])cc1 | 17.7
COc1ccc2cc(C(=O)C3CCCN(C4CCOCC4)C3)ccc2c1 (stereo not drawn) | -63.5

Structure (SMILES) | hERG current change (%, negative = inhibition) at 10uM [%]
Cc1ccc(S(=O)(=O)NCC(=O)N(c2ccccc2)C(C(=O)NCc2ccccc2)c2ccco2)cc1 (stereo not drawn) | -6.04
CC(=O)Nc1ccc(N2C(=O)CSC2c2cccc([N+](=O)[O-])c2)cc1 (stereo not drawn) | 15.6
Cc1cc(NC(=O)c2cnn3cccnc23)no1 | -0.805
CCN(CC(=O)NCc1cccs1)C(=O)CCC(=O)c1ccc(F)cc1 | -49.7
COc1ccc(CN2CCN(C(C)C(=O)N(C)Cc3cccc(F)c3)CC2)cc1OC.O=C(O)C(=O)O (stereo not drawn) | -61
O=[N+]([O-])c1ccc(-[n+]2c(-c3ccccc3)cc(-c3ccccc3)cc2-c2ccccc2)cc1.[O-][Cl+3]([O-])([O-])[O-] | 4.73
Cc1ccc(OCC(=O)Nc2ccc(CN3CCOCC3)cc2)cc1 | -9.4
Cc1cccc(C)c1OCCN1CCOCC1.O=C(O)C(=O)O | -0.56
COc1ccc(CCNC(=O)CN2CCN(c3cccc(C(F)(F)F)c3)CC2)cc1 | -46.3
CCOc1ccc2nc(N(CCN(C)C)C(=O)c3cc4ccccc4cc3OC)sc2c1.Cl | 1.72
Cc1onc(-c2c(F)cccc2Cl)c1C(=O)Nc1c(C)n(C)n(-c2ccccc2)c1=O | 0.00478
CNC(=S)Nc1cc(C)ccc1OC(F)F | 2.85
O=C(CN1CCCCC1)NNc1nc(-c2ccccc2)c2cc(Cl)ccc2n1 | -58
O=C(O)C(=O)O.O=C1CCCN1CN1CCCCC1 | 0.00358
CC(=O)c1cccc(OCC(=O)Nc2cccc(C(=O)Nc3c(C)n(C)n(-c4ccccc4)c3=O)c2)c1 | -7.78
CN(CC(=O)NCc1ccncc1)S(=O)(=O)c1ccc(Br)cc1 | -13.4
CN=C1c2c(-c3ccccc3)c3cc(OC)ccc3n2CCN1C.Cl | -62.6
O=C(Nc1nnc(Cc2ccc(Cl)cc2)s1)c1cccnc1 | 13.9
CCOC(=O)c1[nH]ncc1CN1CCN(Cc2ccc(C)cc2)C(CCO)C1 (stereo not drawn) | -38.8
